D3 antag = D3 dopamine receptor (human) antagonism. max response, negative = inhibition, %. P35462. 360,000 compounds, 2.5% hits. D3R cells, DiscoveRx beta-arrestin luminescence, antagonist mode; active compounds read low; in the data active = max response below about -50%; inconclusive = no clear call, values can overlap the other calls; also: % is scaled to controls: 0 for no effect and ±100 for the full control effect
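Cells plated overnight at 1500 cells/well, then exposed to library compounds with dopamine controls for 90 minutes at 37 degrees C. DiscoveRx reagent added for 30–60 minutes at room temperature; luminescence read, quantitative HTS format.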
Mm-Cpn inhibitor = inhibitors of Methanococcus maripaludis chaperonin TRiC (MmCpn); purified Mm-Cpn ATPase, ADP Transcreener TR-FRET; AID 504842; 330,000 compounds, 0.031% hits; Potency, µM (titrated, usually from 76.9 µM), without a hit: top-dose activity, negative = inhibition, actives largely listed as inhibitors; active = well fitted inhibition curve with a large enough effect; inconclusive = small, poorly fitted or top-dose-only effect; also: potency is read from the fitted curve at half-maximal effect; % is scaled to controls: 0 for no effect and ±100 for the full control effect; nearly all actives have a fitted effect of over 80% in size
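Compound-treated chaperonin, 25 nM final, turns over 10 uM ATP at 37°C for 30 min following a 10 min preincubation; ADP generated competes with ADP-d2 for Eu-cryptate antibody, lowering FRET.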
Rango release inh = inhibitors of RanGTP-induced Rango-importin beta complex dissociation; O95149+P62826; Biochemical FRET Rango-importin beta, RanGTP-induced dissociation; Potency, µM (top dose mostly 46.1 µM), for the others: at the top dose activity change, negative = inhibition; 340,000 compounds, 0.071% hits; also: potency is read from the fitted curve at half-maximal effect; % of control where 0% means no effect; nearly all actives have a fitted effect of over 45% in size
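Quantitative HTS using a FRET biosensor: 0.1 uM Rango, 0.25 uM importin beta, 0.6 uM Ran, 2 mM GTP, 0.2 uM RCC1 final, PBS with DTT, Tween-20 and BSA. Post-read taken 45 min after Ran addition.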
DRD3 agonist = activates the human D3 dopamine receptor; P35462; max activation, %; AID 652048; D3R DiscoveRx beta-arrestin cells, luminescence, 90 min; 410,000 compounds, 0.58% hits; in the data active = max activation above about 30%; also: 0% is about no effect
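Agonist-mode cell screen: cells plated at 1500/well and incubated overnight at 37 °C, then exposed to library compounds for 90 min at 37 °C. Detection reagent was added for 30–60 min at room temperature, and luminescence was read.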
PTAP TSG101 blk = blocks PTAP/TSG101 interaction to inhibit HIV-1 budding | Potency, µM (doses to about 115 µM), for the others: top-dose activity change, negative = inhibition, usual class: inhibitors | 340,000 tested, under 10 active | Q99816 | Fluorescence polarization, FITC-PTAP peptide / Tsg101 binding; active = well fitted inhibition curve with a large enough effect in the main read-out, with a control signal flat, not every such curve was filed as active; inconclusive = small, poorly fitted or top-dose-only effect, or effect the other way, or a change in a side signal; inactive = no such curve, though single readings can be large or run the other way; also: potency is read from the fitted curve at half-maximal effect; % of control where 0% means no effect
Target sequence (Q99816 whole entry, looked up): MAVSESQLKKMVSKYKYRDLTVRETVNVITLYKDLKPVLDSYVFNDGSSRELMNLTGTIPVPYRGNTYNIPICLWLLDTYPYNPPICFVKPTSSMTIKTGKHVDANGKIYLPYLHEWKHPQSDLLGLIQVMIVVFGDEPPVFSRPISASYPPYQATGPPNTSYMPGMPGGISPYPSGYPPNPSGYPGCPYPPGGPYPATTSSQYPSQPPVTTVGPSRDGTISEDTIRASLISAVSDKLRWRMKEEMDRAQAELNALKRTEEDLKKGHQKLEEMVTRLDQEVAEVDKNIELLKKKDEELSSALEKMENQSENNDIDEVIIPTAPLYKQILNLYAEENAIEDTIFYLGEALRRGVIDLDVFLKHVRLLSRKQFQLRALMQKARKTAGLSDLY
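Fluorescence anisotropy tracks displacement of a FITC-tagged PTAP peptide (50 nM) from the Tsg101 binding domain (10 uM), following a 20 min room-temperature incubation at pH 7.5.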
Rango-impB inh = prevents formation of the Rango-importin beta complex; Q14974; Rango CFP/YFP FRET sensor + importin beta, 45 min; Potency, µM (top dose mostly 92.2 µM), for inactives: at the highest dose inhibition of complex formation; 340,000 compounds, 0.031% hits; AID 540263;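 also: potency is read from the fitted curve at half-maximal effect; 0% = DMSO wells and 100% = buffer wells lacking importin beta; nearly all actives have a fitted effect of over 15% in size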
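Inhibition scored from the CFP 486 nm/YFP 530 nm FRET ratio 45 min after adding 0.125 microM importin beta to 50 nM Rango biosensor preincubated 5 min with compound (room temperature, PBS with DTT, Tween-20, BSA). No-importin wells as positive control.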
An asterisk follows results filed as active; u = inconclusive; x = no result shown; ! = a repeat was not active. Only some compounds are listed: those with a hit (about 2.9% of all), similar ones and a draw of the others. Unless noted, calls follow the shape of the full dose curve.

SMILES	D3 antag	Mm-Cpn inhibitor	Rango release inh	DRD3 agonist	PTAP TSG101 blk	Rango-impB inh
O=C(NCC(=O)N1CCN(c2cccc(Cl)c2)CC1)c1ccc(Br)o1	8	2%	7%	2	-1%	-1%
CC(CC(=O)O)CC(=O)Nc1cc(C(F)(F)F)cc(C(F)(F)F)c1 (stereo unspecified)	1	0%	0%	-9	-2%	2%
CC(=O)OCCNc1cc(SCc2ccco2)c2nonc2c1[N+](=O)[O-]	u	-1%	-14%	-1	-2%	u
O=S(=O)(c1ccc(Br)s1)N1CCN(c2ncccn2)CC1	-79*	0%	u	-17	-7%	1%
Cc1ccc(Nc2ncnc3c2nnn3Cc2ccccc2)cc1	5	-3%	8%	30*	0%	-2%
CN(C)C1(CN=Cc2cc(Cl)cc([N+](=O)[O-])c2O)CCCCC1	-68*	3%	0%	-7	-11%	5%
CSc1cc(-c2ccco2)oc1C(=O)c1ccco1	24	x	u	8	0%	u
CCOC(=O)C1(CC2CCCCO2)CCN(Cc2ccc(OC)cc2F)CC1 (stereo unspecified)	-67*	3%	-1%	-12	-6%	-1%
CCCN1C(=O)NC2(O)C(=O)c3ccccc3C12O (stereo unspecified)	2	0%	1%	0	-5%	-1%
COc1ccccc1NC(=O)NCCCN1CCN(c2cccc(Cl)c2)CC1	-108*	1%	10%	1	-5%	1%
COc1cc(CNc2ncc(-c3ccc(Br)cc3)n2C)cc(OC)c1OC	u	-3%	-13%	-26	-6%	0%
N#Cc1ccc(OCC(O)CN2CCN(CC(O)COc3ccc(C#N)cc3)CC2)cc1 (stereo unspecified)	-12	-11%	6%	-9	0%	5%
NC(=O)NC(CC(=O)NCCc1ccc(S(N)(=O)=O)cc1)c1ccc(Cl)cc1 (stereo unspecified)	4	3%	-1%	-1	-2%	-2%
Cc1ccc(-c2csc(=S)n2CC(=O)OCC(=O)NCc2ccc(F)cc2)cc1	x	-7%	x	x	x	x
Cc1c(C(=O)N(Cc2cccc(Br)c2)C2CCS(=O)(=O)C2)oc2ccc(F)cc12 (stereo unspecified)	1	-1%	-4%	-12	4%	1%
S=C(NCc1ccccc1)N1CCN(Cc2ccc3c(c2)OCO3)CC1	5	2%	1%	-5	-4%	2%
O=S(=O)(c1ccccc1)c1nc(-c2ccc(Cl)cc2Cl)oc1N1CCCCCC1	x	x	x	61*	x	x
COc1ccc(Cc2nnc(NC(=O)c3ccc(OC)c(OC)c3)s2)cc1OC	7	-23%	12%	42*	-3%	4%
Cc1cccc(N2CCN(C(=O)c3cnn(-c4cccc(Cl)c4C)c3C3CCNCC3)CC2)c1C	x	x	x	7	x	x
O=C(NCCCN1CCN(c2ccc(F)cc2)CC1)NC12CC3CC(CC(C3)C1)C2	-82*	2%	8%	-1	-2%	-2%
Cc1nc2c(c(C)nn2-c2ccccc2)c(C)c1CCC(=O)Nc1ccc(F)cc1	x	x	x	44*	x	x
CCOc1ccc(NC(=O)CSc2ccc3nnc(-c4cccnc4)n3n2)cc1	-7	-20%	21%	1	-5%	2%
CCC(=O)c1ccccc1OCCCN1CCC(Cc2ccccc2)CC1	-102*	0%	4%	-25	-2%	0%
O=C1c2ccccc2NC(c2ccc(Cl)cc2Cl)N1Cc1ccccc1 (stereo unspecified)	-53*	-5%	1%	3	-2%	-3%
COc1ccc(-c2nnc3ccc(SCC(=O)N4CCOCC4)nn23)cc1	-10	1%	2%	0	-11%	0%
SMILES	D3 antag	Mm-Cpn inhibitor	Rango release inh	DRD3 agonist	PTAP TSG101 blk	Rango-impB inh
CCCn1c(CCNc2nc(-c3cccc(Br)c3)cs2)nc2ccccc21	35	x	-6%	33*	1%	8%
O=C(CSc1nc2ccsc2c(=O)n1NC(=O)c1ccccc1)Nc1nccs1	-59*	0%	14%	2	x	-2%
CC(C)CCNC(=O)C(=O)Nc1cc2c3c(c1)CC(=O)N3CCC2	12	0%	2%	39*	0%	-4%
CCCNC(=O)c1ccc(CN2CCc3ccccc3C2)cc1	-15	2%	7%	-30	0%	8%
Cc1ccc(-c2noc(-c3cccnc3NCc3ccc(Cl)cc3)n2)cc1	x	x	x	3	x	x
Cc1ccccc1Cc1c(C)nc2c(C(=O)N3CCN(Cc4ccc5c(c4)OCO5)CC3)cnn2c1C	-60*	x	0%	-4	-1%	0%
COc1cc(C2C(C(C)=O)=C(O)C(=O)N2CCc2c[nH]c3ccccc23)ccc1O (stereo unspecified)	-56*	2%	6%	0	-5%	3%
O=C(Nc1ccc(S(=O)(=O)N2CCOCC2)cc1)c1ccc(CN2CCc3ccccc3C2)cc1	-54*	-1%	13%	-11	-3%	-4%
O=C(Cn1cc2c(n1)CCCC2)NCCCN1CCN(c2ccccc2F)CC1	-83*	1%	0%	1	2%	0%
COC(=O)c1ccc(/C=N/NS(=O)(=O)c2cc(C)ccc2C)cc1	-82*	3%	6%	-49	0%	-1%
O=C(CSc1cccc[n+]1[O-])Nc1cc(Cl)ccc1[N+](=O)[O-]	22	-5%	-2%	2	-2%	2%
CNS(=O)(=O)c1cccc(C(=O)Nc2cccnc2)c1	-57*	1%	-24%	-23	-5%	u
Cc1ccccc1NC(=O)CCC(=O)N/N=C/c1cc([N+](=O)[O-])ccc1O	-58*	-2%	-9%	-14	-9%	0%
CCN(c1ccccc1)S(=O)(=O)c1nnc(NC(=O)C(C)Oc2ccccc2)s1 (stereo unspecified)	x	x	x	6	x	x
OCC(O)C1OC(c2ccccc2)OC(CO)C1O (stereo unspecified)	15	x	1%	31*	-1%	-2%
CC(NC(=O)[C@H](NC(=O)[C@@H]1Cc2ccccc2CN1)c1ccccc1)c1ccccc1 (stereo partly specified)	-20	0%	5%	14	4%	3%
COc1ccc(COCC(O)CN2CCOCC2)cc1OC (stereo unspecified)	37	1%	14%	2	-2%	1%
COc1ccc([C@H]2CC(=O)C=C(c3ccc(C(=O)O)cc3)C2)cc1OC	2	1%	-6%	31*	1%	-4%
O=S(=O)(c1cc(O)ccc1O)c1cccc2c(S(=O)(=O)c3cc(O)ccc3O)cccc12	4	0%	14%	-9	-5%	u
